These results are taken from PubChem BioAssay (NCATS).

Experiment [1] can be described thus: Identifying Small Molecule Inhibitors of Pancreatic Cancer Stem Cells (SN12C, Spheroid) (AID 1259360). Further: potency means the concentration at half of the fitted maximal effect. The conditions noted are these: Potency: SN12C spheroid viability. In a few lines: (§1)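 Pre-formed 14-day tumor spheroids or adherent cells dosed and incubated 48 h, 37C, 5% CO2. Viability assessed by CellTiter-Glo.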
Experiment [2] can be described thus: Identifying Small Molecule Inhibitors of Pancreatic Cancer Stem Cells (A278, Adherent) (AID 1259361). Further: nearly all actives have a fitted effect of over 35% in size. In a few lines: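 Adherent (2D) versus sphere (3D) formats; spheres generated 14 d in SCM beforehand. Compound transferred by pin tool after 4 h, 48 h incubation, CellTiter-Glo endpoint.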
The nature of experiment [3]: P-glycoprotein substrates identified in KB-8-5-11 adenocarcinoma cell line, qHTS therapeutic library screen (AID 1346987). Further: nearly all actives have a fitted effect of over 65% in size. Further: potency means the concentration at half of the fitted maximal effect. In a few lines:
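P-gp-mediated resistance screen: KB-8-5-11 cells treated 72 h with compounds in dose-response. CellTiter-Glo viability.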
A general note: qHTS replaces the single test concentration by a dilution series.

Experiment [4] in a line: qHTS of pediatric cancer cell lines to identify multiple opportunities for drug repurposing: Primary screen for DAOY cells (AID 1347090). Further: nearly all actives have a fitted effect of over 55% in size. Further: potency means the concentration at half of the fitted maximal effect. The essentials: (§2)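 Cell viability, CellTiter-Glo luminescence; 500-1,000 cells/well, 8- or 11-point titration, 48 h compound exposure at 37 degrees C, 5% CO2. Controls: DMSO neutral, bortezomib 2.3 µM final as positive.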
Experiment [5] is described as follows: qHTS of pediatric cancer cell lines to identify multiple opportunities for drug repurposing: Primary screen for A673 cells (AID 1347092). Further: nearly all actives have a fitted effect of over 45% in size. Further: potency means the concentration at half of the fitted maximal effect. The essentials: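 Titration-based qHTS on A673 cells: MIPE compounds spanned 11 points (0.78 nM to 46 µM final), NPC compounds 8 points (0.59 nM to 46 µM final). Viability after 48 h was measured by ATP luminescence.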
The nature of experiment [6]: qHTS of pediatric cancer cell lines to identify multiple opportunities for drug repurposing: Primary screen for SK-N-MC cells (AID 1347093). Further: potency means the concentration at half of the fitted maximal effect. In a few lines: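 Metabolically active cells were quantified by ATP-dependent luminescence (CellTiter-Glo, 15 min at room temperature) following 48 h treatment. Cells had been plated at 500-1,000 per well and settled for 5 h beforehand.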

Experiment [7] in a line: qHTS of pediatric cancer cell lines to identify multiple opportunities for drug repurposing: Primary screen for BT-37 cells (AID 1347094). Further: potency means the concentration at half of the fitted maximal effect. The essentials:
(§3)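 Primary screen of approved and investigational compounds on cells in growth media at 37 degrees C, 5% CO2. MIPE set at 11-point and NPC set at 8-point dilutions; viability scored by ATP-based luminescence at 48 hours.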

Experiment [8] can be described thus: qHTS of pediatric cancer cell lines to identify multiple opportunities for drug repurposing: Primary screen for NB-EBc1 cells (AID 1347095). Further: potency means the concentration at half of the fitted maximal effect. The essentials:
as §3

Experiment [9] can be described thus: P-glycoprotein substrates identified in KB-3-1 adenocarcinoma cell line, qHTS therapeutic library screen (AID 1346986). Further: nearly all actives have a fitted effect of over 60% in size.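 Further: potency means the concentration at half of the fitted maximal effect; potency is for cytotoxicity meaning loss of cell viability.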 In a few lines:
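Counter-screen: cherry-picked hits retested in the KB pair and in HEK-293 pcDNA/MDR-19 cells ± tariquidar. Primary screen used 72 h CellTiter-Glo viability in KB-3-1 and KB-8-5-11.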

A short description of experiment [10]: NS1 protein of Zika virus - qHTS assay to identify small molecule inhibitors in human HEK 293 cells (AID 1347053). Further: nearly all actives have a fitted effect of over 55% in size. Further: potency means the concentration at half of the fitted maximal effect. In a few lines:
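Following 20 h seeding, HEK 293 cells took compound, then 1 h later ZIKV MR766 (MOI = 0.5). Incubation ran 24 h at 37 C before TR-FRET detection of NS1; a drop in signal indicates inhibition.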

Experiment [11] can be described thus: qHTS of pediatric cancer cell lines to identify multiple opportunities for drug repurposing: Primary screen for TC32 cells (AID 1347089). Further: nearly all actives have a fitted effect of over 60% in size. Further: potency means the concentration at half of the fitted maximal effect. The essentials: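 A viability screen of TC32 cells was run over 48 h, with primary MIPE doses spanning 0.78 nM–46 µM and NPC doses 0.59 nM–46 µM. ATP luminescence (CellTiter-Glo) served as the read-out.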
Experiment [12] can be described thus: qHTS of pediatric cancer cell lines to identify multiple opportunities for drug repurposing: Primary screen for SJ-GBM2 cells (AID 1347091). Further: potency means the concentration at half of the fitted maximal effect. In a few lines: as §2
Experiment [13] can be described thus: Identifying Small Molecule Inhibitors of Pancreatic Cancer Stem Cells (Panc1, Adherent) (AID 1259362). Further: potency means the concentration at half of the fitted maximal effect. The conditions noted are these: Potency: viability. The essentials: as §1

Several values for one entry are separate records, joined by “and”; a condition that tells them apart may be missing. Identical values can stand only once. Records with an inconclusive call do not appear. Where a structure was tested more than once in an assay, its records may differ in their call. Activity calls are given as the source filed them. The call rests on the fitted dose curve; in most records, active means well fitted curve in the direction sought with a large enough effect; inconclusive means small, poorly fitted or top-dose-only effect, or another doubt; inactive means no such curve, though single readings can be large; an effect the other way counts as inactive or inconclusive.

For the compound `COc1cc2ncn(-c3cc(OCc4ccccc4C(F)(F)F)c(C(N)=O)s3)c2cc1OC`, the Potency entry in [1] is “inactive”. The IC50 (viability decrease) in experiment [2] is 1.48 µM (active). Also, the Potency in experiment [3] was 0.935 µM (active); in experiment [4] it was 0.372 µM (active); in experiment [5], 0.469 µM (active); in experiment [6] it was 0.469 µM (active); in experiment [7] it was 19.3 µM (active); in experiment [8], 4.69 µM (active).

In the case of `O=C(NC1CCNCC1)c1[nH]ncc1NC(=O)c1c(Cl)cccc1Cl`, the Potency in experiment [1] is 1.05 µM (active); in [9], 0.58 µM (active); in experiment [10], 3.72 µM (active); in experiment [11], 2.34 µM (active); in experiment [4], 1.18 µM (active); in [12], 0.833 µM (active). In addition, the Potency was 0.059 µM (active) in [5], 0.526 µM (active) in experiment [6], 1.37 µM (active) in [7] and 1.87 µM (active) in experiment [8]. In addition, the Potency result in experiment [3] was “inactive”.

Turning to `C[C@]1(CO)CN(c2cc(C(=O)Nc3ccc4c(c3)-c3c(c(C(N)=O)nn3-c3ccc(F)cc3)CC4)c(Cl)cn2)C[C@@]1(C)CO`, the Potency entry in experiment [1] and in experiment [3] was “inactive” each time. The Potency in experiment [9] was 5.8 µM (active); in [10], 4.69 µM (active); in [11] it was 18.6 µM (active); in [4], 11.8 µM (active); in [12], 6.62 µM (active); in [5], 9.35 µM (active). Further, the Potency in [6] is 1.48 µM (active); in experiment [7], 5.44 µM (active); in experiment [8] it was 5.9 µM (active).

Regarding `Nc1nc(-c2nn(Cc3ccccc3F)c3ncccc23)nc(N)c1N1CCOCC1`, the Potency result in experiment [1], in experiment [10], in experiment [11], in experiment [4], in experiment [12] and in experiment [7] was “inactive” in each case. Besides, in [8], the Potency result is “inactive”. The IC50 (viability decrease) result in experiment [2] was “inactive”.

Regarding `Nc1ccc(C(=O)c2cc3c(ccc4ccccc43)[nH]2)cc1`, the Potency result in experiment [1] is “inactive”. Besides, the Potency is 2.96 µM (active) in experiment [13]; 1.18 µM (active) in [3]; 18.7 µM (active) in experiment [10]; 7.39 µM (active) in [11]; 2.96 µM (active) in [5]; 7.69 µM (active) in experiment [7]. Also, the Potency in experiment [8] was 1.66 µM (active).

Take `COc1ccc(CC2SC(=O)NC2=O)cc1C(=O)NCc1ccc(C(F)(F)F)cc1` (stereo unspecified): the Potency result in experiment [1], in experiment [3], in [10], in experiment [11], in experiment [4] and in experiment [12] was “inactive” throughout. The Potency result in [5] and in experiment [7] was “inactive” in each case. The IC50 (viability decrease) entry in experiment [2] is “inactive”.

As to `CC1(C)OC2=C(C(=O)c3ccccc3C2=O)[C@H](NCc2ccccc2)[C@H]1O`, the Potency in experiment [1] is 23.5 µM (active); in [13], 3.32 µM (active); in experiment [11], 18.6 µM (active); in [4], 5.9 µM (active); in [12], 7.43 µM (active); in [5], 0.469 µM (active). Besides, the Potency was 1.48 µM (active) in experiment [6], 8.63 µM (active) in [7] and 2.35 µM (active) in experiment [8].

As for `CN(C)CCCN=c1c2ccccc2n(C)c2[nH]c(=O)n(C)c(=O)c12`, in experiment [1], the Potency result was “inactive”. The IC50 (viability decrease) in experiment [2] was 11.8 µM (active). Also, the Potency in experiment [4] was 23.5 µM (active); in experiment [12] it was 1.87 µM (active); in experiment [5] it was 2.96 µM (active); in experiment [7] it was 4.85 µM (active); in experiment [8], 0.743 µM (active).

Turning to `COc1cc(OC2CCN(C)CC2)ccc1Nc1ncc2c(n1)n(C1CCCC1)c(=O)n2C`, the Potency is 20.9 µM (active) in experiment [1]; 2.96 µM (active) in experiment [13]; 3.72 µM (active) in experiment [3]; 23.5 µM (active) in experiment [4]; 16.6 µM (active) in experiment [12]; 14.8 µM (active) in [5]. In addition, the Potency in [6] was 3.32 µM (active); in experiment [8], 8.33 µM (active).

Turning to `CNc1nccc(-c2cccnc2Oc2cc(C(=O)Nc3cccc(C(F)(F)F)c3)ccc2C)n1`, the Potency was 18.7 µM (active) in experiment [1]; “inactive and 16.4 µM (active)” in experiment [3]; 14.8 µM (active) in experiment [4]; 9.35 µM (active) in experiment [12]; 3.72 µM (active) in [6]; 3.32 µM (active) in experiment [8]. Besides, the Potency result in experiment [9] and in experiment [11] was “inactive” throughout.

For `CC(C)=CCCC(C)=CCCC(C)=CCSc1ccccc1C(=O)O`, in experiment [1], the Potency result is “inactive”. Further, the Potency in [3] is 1.32 µM (active); in experiment [12] it was 0.833 µM (active); in [6] it was 0.743 µM (active); in experiment [8] it was 5.9 µM (active).

Take `O=C(C=Cc1c(C(=O)O)[nH]c2cc(Cl)cc(Cl)c12)Nc1ccccc1`: the Potency entry in [1], in [13], in experiment [3], in experiment [10], in experiment [11] and in experiment [4] was “inactive” throughout. The Potency result in experiment [7] and in experiment [8] was “inactive” throughout.

As to `CC(C)c1ccccc1Cc1cc(C(=O)Nc2ccc(S(=O)(=O)c3ccccc3C(C)(C)C)cc2)c(O)c(O)c1O`, the Potency entry in [1] and in [11] was “inactive” each time. Besides, the Potency is 9.35 µM (active) in experiment [3]; 29.6 µM (active) in experiment [4]; 2.96 µM (active) in [12]; 18.7 µM (active) in experiment [5]; 2.35 µM (active) in experiment [8].

With `O=C(Nc1cc(C(F)(F)F)cc(C(F)(F)F)c1)c1cc(Cl)ccc1O`, the Potency in experiment [1] was 0.833 µM (active); in experiment [13], 0.0332 µM (active); in [10] it was 2.64 µM (active); in experiment [4], 0.59 µM (active); in experiment [5], 4.69 µM (active); in experiment [6], 0.469 µM (active). The figures for the Potency in experiment [7] and in experiment [8] were 0.968 µM (active) and 0.296 µM (active), respectively.

As for `COc1cc(C(C)C)c2c(c1)S(=O)(=O)N(COc1cc(=O)n3cccc(OCCN4CCCCC4)c3n1)C2=O`, the Potency result in experiment [1], in experiment [9], in experiment [3] and in experiment [11] was “inactive” in each case. The Potency was 26.4 µM (active) in [12], 7.43 µM (active) in [5] and 3.72 µM (active) in experiment [6].

In the case of `Cn1c2cc(S(C)=O)sc2c2cnn(Cc3cccc(N)c3)c(=O)c21` (stereo unspecified), the Potency entry in [1], in experiment [3], in experiment [10], in experiment [11], in [4] and in [12] was “inactive” throughout. Also, the Potency entry in [5] and in experiment [8] was “inactive” throughout. Moreover, the IC50 (viability decrease) entry in experiment [2] was “inactive”.
